DT40 TDP1 CPT = qHTS for Inhibitors of human tyrosyl-DNA phosphodiesterase 1 (TDP1): qHTS in cells in presence of CPT; chicken DT40 Tdp1-/-;hTDP1 cells + 20 nM CPT, ATP luminescence, 48 h; Potency, µM (doses to about 46.2 µM), most hits filed as inhibitors; 420,000 tested, 12% active; further: nearly all actives have a fitted effect of over 55% in size
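Chicken DT40 Tdp1-/- cells complemented with human TDP1, 400 cells/well, exposed to compounds plus 20 nM camptothecin for at least 48 h at 37 C; viability read as ATP content by CellTiter-Glo luminescence.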
IL-1B inflam inh = qHTS for Inhibitors of Inflammasome Signaling: IL-1-beta AlphaLISA Primary Screen; THP-1 LPS/ATP IL-1B secretion, AlphaLISA, 16 h; stronger effect = lower value; activity change, % at 57.5 µM; 360,000 tested, 4.7% active; AID 743279, 2014; in the data active means activity change below about -50%; inconclusive means mostly about -30% to -49%
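THP-1 cells pretreated 1 hr with compounds (up to 57.5 uM final), then stimulated with LPS (250 ng/mL final) plus ATP (1.25 mM final); secreted IL-1B measured by AlphaLISA after 16 hr, decreased signal indicating inhibition.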
TDP1 cell noCPT = qHTS for Inhibitors of human tyrosyl-DNA phosphodiesterase 1 (TDP1): qHTS in cells in absence of CPT; DT40 Tdp1-/- hTDP1 cells, no CPT, ATP luminescence, 48 h; Potency, µM (highest dose often 46.2 µM), actives largely listed as inhibitors; 420,000 tested, 15% active; AID 686978, 2013; further: nearly all actives have a fitted effect of over 55% in size
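Camptothecin absent (DMSO only). Human TDP1-complemented DT40 knockout cells, 400 cells/well, 37 °C for minimum 48 hr; ATP measured via CellTiter-Glo, 30 min dark incubation, luminescence.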
RORgamma inh = qHTS for inhibitors of ROR gamma transcriptional activity; Nuclear receptor ROR-gamma (Mus musculus), P51450; Drosophila S2 Gal4-RORgamma UAS-luciferase reporter, 20 h; Potency, µM (doses to about 53.6 µM), hits mostly inhibitors; 310,000 tested, 5.4% active; further: nearly all actives have a fitted effect of over 60% in size
Target sequence (P51450 whole entry, looked up, the tested form may be a part): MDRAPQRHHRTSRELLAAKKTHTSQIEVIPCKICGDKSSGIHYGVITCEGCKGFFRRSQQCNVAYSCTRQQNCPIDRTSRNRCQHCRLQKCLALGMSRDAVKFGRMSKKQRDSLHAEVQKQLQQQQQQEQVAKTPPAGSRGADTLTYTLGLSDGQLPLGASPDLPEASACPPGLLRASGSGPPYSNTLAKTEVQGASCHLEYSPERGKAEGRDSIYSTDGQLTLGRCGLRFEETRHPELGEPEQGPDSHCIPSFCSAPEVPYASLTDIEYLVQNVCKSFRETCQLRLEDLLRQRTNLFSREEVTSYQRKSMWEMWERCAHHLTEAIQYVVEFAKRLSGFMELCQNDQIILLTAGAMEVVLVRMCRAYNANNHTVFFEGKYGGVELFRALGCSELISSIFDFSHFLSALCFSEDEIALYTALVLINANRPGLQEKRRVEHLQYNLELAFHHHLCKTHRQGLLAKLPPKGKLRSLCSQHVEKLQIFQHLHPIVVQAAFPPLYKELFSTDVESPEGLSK
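Compounds are pin-transferred onto Drosophila Schneider cells expressing a copper-inducible Gal4–ROR gamma transactivation domain fusion. After 1 hr, copper sulfate is added to 700 uM final; luciferase is read 20 hr later.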
LDHA block = qHTS assay for inhibitors of human lactate dehydrogenase; activity change, % (values are at about 110 or 230 µM); 480,000 tested, 0.15% active; purified LDHA, NADH/diaphorase-resazurin fluorescence; stronger effect = lower value; L-lactate dehydrogenase A chain (Homo sapiens), P00338; in the data active means activity change below about -30%; inconclusive means mostly about -25% to -30%
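Remaining NADH was detected by diaphorase (0.133 mg/mL) converting 37 µM resazurin to fluorescent resorufin, read at 0 and 20 minutes. The preceding 5-minute room-temperature reaction used 2 nM LDHA, 0.2 mM sodium pyruvate and 0.06 mM NADH at pH 7.4.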
VP16 counter = VP16 counterscreen qHTS for inhibitors of ROR gamma transcriptional activity; Potency, µM (highest dose often 53.6 µM), hits mostly inhibitors; 310,000 tested, 3.5% active; Drosophila S2 Gal4-VP16 UAS-luciferase, luminescence, 20 h;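 further: Gal4-VP16 expression switched on by copper sulfate through the metallothionein promoter; nearly all actives have a fitted effect of over 50% in size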
Hits are given with their value; n = inactive; u = inconclusive; x = not tested or not shown; [ ] = dose if it differs, or a comment. Compounds with a hit are over-represented: about 18% of the library has one in this group of screens. Unless noted, the call rests on the fitted dose curve; in most records, active means well fitted curve in the direction sought with a large enough effect; inconclusive means small, poorly fitted or top-dose-only effect, or another doubt; inactive means no such curve, though single readings can be large; an effect the other way counts as inactive or inconclusive.

SMILES | DT40 TDP1 CPT | IL-1B inflam inh | TDP1 cell noCPT | RORgamma inh | LDHA block | VP16 counter
O=C(CNC(=O)c1ccncc1)N/N=C/c1ccc(O)cc1O | u | n | 18.4µM | n | n | n
Cc1nn(-c2ccccc2)c(N)c1C1(O)C(=O)N(C(C)C)c2ccccc21 (stereo unspecified) | 6.51µM | n | 8.2µM | n | n | n
CCOc1cc(/C=C(/C#N)C(=O)OCCOC)cc(Cl)c1OC | x | x | x | x | n | x
O=C(CSc1nc2ccccc2o1)Nc1cc(Cl)cc(Cl)c1 | x | x | x | x | n | x
COc1ccc(C2CC(c3ccccc3)=NN2C(=O)c2ccc(F)cc2)cc1 (stereo unspecified) | u | -64.4 | 29.1µM | n | n | n
CC(C)C(NC(=O)CCNC(=O)c1ccc(C(C)(C)C)cc1)c1nc2ccccc2[nH]1 (stereo unspecified) | u | n | 18.4µM | x | n | x
Cc1cc(C)cc(NC(=S)N(CCN(C)C)C(C)c2cccnc2)c1 (stereo unspecified) | n | n | n | 11µM | n | n[10 µM]
O=C(Nc1ccccc1N1CCN(C(=O)c2ccccc2)CC1)c1ccc(Br)o1 | u | n | 20.6µM | u | n | n
COc1ccccc1Cc1c(-c2ccc(F)cc2)nc2ccc(Cl)cn12 | u | n | u | x | n | x
COc1ccc(-c2cc3ccc(OCC(=O)OC(C)C)cc3oc2=O)cc1 | x | x | x | x | n | x
O=[N+]([O-])c1cccc(N/N=C/c2ccccn2)c1 | x | x | x | x | n | x
CCOC(=O)COc1c(Cl)cc(C2NC(=S)NC(c3ccccc3)=C2C(C)=O)cc1OC (stereo unspecified) | n | -95.3 | n | n | n | n
O=C(COC(=O)c1cc2ccccc2oc1=O)Nc1cccc2ccccc12 | x | x | x | x | n | x
COc1ccc(C=O)cc1COc1ccc(C=O)cc1 | x | x | x | x | n | x
COc1ccc(OCCNc2cc(N3CCOCC3)ccc2[N+](=O)[O-])cc1 | u | n | u | n | n | n
C=CCN(C(=O)C1CSC2(C)CCC(=O)N12)c1nc(-c2ccccc2)cs1 (stereo unspecified) | 18µM | n | 23µM | x | n | x
O=C(NCCSCc1cccs1)C1CCCC1 | x | x | x | x | n | x
COc1cc(-c2noc(CCCC(=O)Nc3cccnc3)n2)cc(OC)c1OC | n | n | n | n | n | n
Cc1cc(NS(=O)(=O)c2ccc(NC(=O)COc3ccccc3[N+](=O)[O-])cc2)no1 | n | n | n | n | n | n
O=C(Nc1cccc(S(=O)(=O)N2CCOCC2)c1)C1CCCN(C(=O)c2ccc(Cl)cc2)C1 (stereo unspecified) | u | n | u | u | n | n
NS(=O)(=O)c1cccc(NC(=O)CCCNC(=O)c2ccc(Cl)cc2)c1 | n | n | n | n | n | n
CC(NC(=O)CCc1c[nH]c2ccccc12)c1cccc(Cl)c1 (stereo unspecified) | x | x | x | x | n | x
CCOC(=O)[C@]12CCC=C1N(Cc1ccccc1)C(=O)[C@H](CC(=O)NCc1ccc(C)o1)C2 | n | n | n | x | n | x
COCCNc1nc(-c2ccccc2CO)c2sc(-c3ccccc3)cc2n1 | 1.3µM | n | 1.8µM | x | n | x
O=C(Nc1ccc(-c2noc(CCc3ccccc3)n2)cc1)c1ccco1 | 18.4µM | n | u | n | n | n
SMILES | DT40 TDP1 CPT | IL-1B inflam inh | TDP1 cell noCPT | RORgamma inh | LDHA block | VP16 counter
CC(C(=O)N(C)Cc1ccccc1)N(c1ccccc1)S(C)(=O)=O (stereo unspecified) | x | x | x | x | n | x
CC(NC(=O)c1nccnc1N)c1cccs1 (stereo unspecified) | x | x | x | x | n | x
COc1ccc(S(=O)(=O)N=C2C=C(C)C(=O)C(C)=C2)cc1 | 15µM | n | 21µM | n | n | n
CN1C(=O)/C(=C/c2cc3c(cc2Br)OCO3)NC1=S | n | n | n | 4.5µM | n | u
Cc1cccc(CNC(=O)CN2C(=O)CN(C(=O)NCc3ccccc3)c3ccccc32)c1 | x | x | x | x | n | x
COc1cc(CNCc2c[nH]c3ccccc23)cc(OC)c1 | 5.8µM | -83.8 | 9.2µM | u | n | n
